Results reported in the antibiotic and cytotoxicity screens of Wong et al. (2023).
Out of some 39,000 compounds screened, about 1,500 (3.8%) were called active. The list comes from a sample in which actives are over-represented; it also holds similar structures and randomly drawn compounds.

System: HSkMC (human skeletal muscle cells)
Assay: cytotoxicity call (relative viability < 0.9)
Details: 10 µM

| SMILES | cytotoxicity call |
| --- | --- |
| CCCCC(=O)OC1CCC2C3CCc4cc(O)ccc4C3CCC12C (stereo not drawn) | inactive |
| NCC1OC(OC2C(CO)OC(OC3C(O)C(N)CC(N)C3OC3OC(CN)C(O)C(O)C3N)C2O)C(N)C(O)C1O.O=S(=O)(O)O.O=S(=O)(O)O.O=S(=O)(O)O (stereo not drawn) | inactive |
| COCC(=O)N1C[C@@H](C(=O)N2CCCO2)C[C@@H]2OCC[C@@H]21 | inactive |
| O=C(Nc1cc(Cl)cc(Cl)c1O)c1c(O)c(Cl)cc(Cl)c1Cl | inactive |
| Cc1ccc(S(=O)(=O)Nc2ccc3c(c2)C(=O)N([C@H](C)CO)C[C@@H](C)[C@H](CN(C)Cc2ccc(Cl)c(Cl)c2)OCCCC[C@@H](C)O3)cc1 | inactive |
| C[C@@H]1CCCCO[C@@H](CN(C)C(=O)C2CCCCC2)[C@@H](C)CN([C@H](C)CO)C(=O)c2cc(NC(=O)Nc3ccc(C(F)(F)F)cc3)ccc2O1 | inactive |
| C[C@@H]1CN([C@H](C)CO)C(=O)c2cc(NS(C)(=O)=O)ccc2O[C@@H]1CN(C)C(=O)Nc1ccc(C(F)(F)F)cc1 | inactive |
| C[C@@H]1CN([C@@H](C)CO)C(=O)c2cccc(NC(=O)Nc3ccc(C(F)(F)F)cc3)c2O[C@@H]1CN(C)Cc1ccc(Oc2ccccc2)cc1 | active |
| C[C@@H]1CN([C@@H](C)CO)C(=O)c2cc(NS(C)(=O)=O)ccc2O[C@@H]1CN(C)C(=O)Nc1ccc(C(F)(F)F)cc1 | inactive |
| C[C@@H]1CN([C@H](C)CO)C(=O)Cc2cc(NC(=O)Nc3ccc(C(F)(F)F)cc3)ccc2O[C@@H]1CN(C)Cc1ccc2c(c1)OCO2 | active |
| Cc1noc(C)c1S(=O)(=O)Nc1ccc2c(c1)C(=O)N([C@H](C)CO)C[C@@H](C)[C@H](CN(C)S(=O)(=O)c1cn(C)cn1)O2 | inactive |
| C[C@@H]1CN([C@H](C)CO)C(=O)Cc2cc(NC(=O)Nc3ccc(F)cc3)ccc2O[C@H]1CN(C)Cc1ccc(C(F)(F)F)cc1 | active |
| C[C@@H]1CN([C@@H](C)CO)C(=O)c2cc(NS(=O)(=O)c3cn(C)cn3)ccc2O[C@H]1CN(C)C(=O)Nc1ccc2c(c1)OCO2 | inactive |
| O=C(C[C@@H]1C[C@H]2c3cc(NC(=O)Nc4ccc(C(F)(F)F)cc4)ccc3O[C@H]2[C@H](CO)O1)NCc1ccc(Cl)cc1 | active |
| CCNC(=O)C[C@@H]1C=C[C@H](NC(=O)C2CCOCC2)[C@@H](CO)O1 | inactive |
| C[C@@H]1CN([C@H](C)CO)C(=O)c2cc(NC(=O)Nc3ccc(C(F)(F)F)cc3)ccc2O[C@@H](C)CCCCO[C@@H]1CN(C)C(=O)Nc1cccc2ccccc12 | inactive |
| C[C@H](O)C#Cc1cnc2c(c1)C(=O)N([C@@H](C)CO)C[C@H](C)[C@H](CN(C)C(=O)CN1CCOCC1)O2 | inactive |
| CC(C)NC(=O)N(C)C[C@H]1OCCCC[C@H](C)Oc2ccc(NS(C)(=O)=O)cc2C(=O)N([C@@H](C)CO)C[C@@H]1C | inactive |
| O=C(C[C@H]1C[C@@H]2c3cc(NC(=O)NC4CCCC4)ccc3O[C@@H]2[C@H](CO)O1)NCc1ccc(-c2ccccc2)cc1 | inactive |
| CC(C)NC(=N)NC(=N)Nc1ccc(Cl)cc1.Cl | inactive |
| COc1cc(C(=O)NC2CCN(C)CC2)ccc1Nc1ncc2c(n1)N(C1CCC(O)CC1)CCC(=O)N2C (stereo not drawn) | inactive |

| SMILES | cytotoxicity call |
| --- | --- |
| COc1ccc(S(=O)(=O)Nc2ccc3c(c2)C(=O)N([C@H](C)CO)C[C@H](C)[C@H](CN(C)Cc2ccc(C(F)(F)F)cc2)OCCCC[C@@H](C)O3)cc1 | inactive |
| C[C@@H]1CCCCO[C@@H](CN(C)CC2CCCCC2)[C@@H](C)CN([C@H](C)CO)C(=O)c2cc(NC(=O)Nc3ccc4c(c3)OCO4)ccc2O1 | inactive |
| CC(C)NC(=O)N(C)C[C@@H]1Oc2ccc(NS(=O)(=O)c3cn(C)cn3)cc2CC(=O)N([C@@H](C)CO)C[C@@H]1C | inactive |
| CO[C@H]1O[C@H](CO)[C@@H](OC(=O)Nc2cccc(F)c2)[C@H](OC(=O)Nc2ccccc2-c2ccccc2)[C@H]1OC(=O)Nc1ccccc1-c1ccccc1 | active |
| C[C@H](CO)N1C[C@H](C)[C@@H](CN(C)S(=O)(=O)c2ccc(Oc3ccccc3)nc2)OCc2cn(nn2)CCCC1=O | inactive |
| COc1cc2nccc(Oc3ccc(NC(=O)C4(C(=O)Nc5ccc(F)cc5)CC4)cc3)c2cc1OC | active |
| C[C@]12C=CC(=O)N[C@@H]1CC[C@@H]1[C@@H]2CC[C@]2(C)[C@@H](C(=O)Nc3cc(C(F)(F)F)ccc3C(F)(F)F)CC[C@@H]12 | inactive |
| C[C@H]1CN([C@@H](C)CO)C(=O)c2cc(NC(=O)Cc3cn(C)c4ccccc34)ccc2O[C@@H]1CN(C)Cc1ccc(Oc2ccccc2)cc1 | active |
| C[C@@H]1CN([C@@H](C)CO)C(=O)CCCn2cc(nn2)CO[C@@H]1CN(C)Cc1ccc2c(c1)OCCN2C | inactive |
| Nc1ncnc2c1ncn2[C@H]1O[C@@H](CO)[C@H](O)[C@@H]1S | inactive |
| C[C@H](CO)N1C[C@H](C)[C@@H](CN(C)CC2CCCCC2)Oc2ccc(NC(=O)Nc3ccc(F)cc3)cc2CC1=O | inactive |
| CNC(=O)C[C@H]1CC[C@@H]2[C@H](COC[C@H](O)CN2C(=O)c2ccccn2)O1 | inactive |
| COc1ccc(S(=O)(=O)Nc2cccc3c2O[C@@H](CN(C)S(=O)(=O)c2ccccc2)[C@H](C)CN([C@@H](C)CO)C3=O)cc1 | inactive |
| C[C@@H]1CN([C@@H](C)CO)C(=O)Cc2cc(NS(=O)(=O)c3ccc(F)cc3)ccc2O[C@@H]1CN(C)Cc1ccc(Oc2ccccc2)cc1 | active |
| C[C@@H]1CN([C@H](C)CO)C(=O)c2cccc(NS(=O)(=O)c3ccc(F)cc3)c2O[C@@H]1CN(C)C(=O)Nc1cccc2ccccc12 | inactive |
| C[C@H](CO)N1C[C@H](C)[C@@H](CN(C)Cc2ccc(C(F)(F)F)cc2)Oc2ccc(NS(=O)(=O)c3ccc(Cl)cc3)cc2CC1=O | inactive |
| COc1ccc(S(=O)(=O)Nc2ccc3c(c2)C(=O)N([C@@H](C)CO)C[C@H](C)[C@@H](CN(C)Cc2ccc(Cl)c(Cl)c2)OCCCC[C@@H](C)O3)cc1 | active |
| C[C@H](CO)N1C[C@H](C)[C@H](CN(C)Cc2ccc(-c3ccccc3)cc2)Oc2ccc(NC(=O)Nc3ccc(F)cc3)cc2CC1=O | active |
| C[C@@H]1CN([C@H](C)CO)C(=O)c2cccc(NC(=O)Nc3cccc4ccccc34)c2O[C@@H]1CN(C)C(=O)Nc1ccc(F)cc1 | active |
| C[C@@H]1CN([C@@H](C)CO)C(=O)c2cc(NC(=O)Nc3ccccc3)ccc2O[C@@H]1CN(C)C(=O)Nc1ccc(C(F)(F)F)cc1 | inactive |
| C[C@H](CO)N1C[C@H](C)[C@H](CN(C)S(C)(=O)=O)Oc2ccc(NC(=O)Nc3ccc(C(F)(F)F)cc3)cc2CC1=O | inactive |

| SMILES | cytotoxicity call |
| --- | --- |
| CN(C)Cc1ccc([C@@H](N)c2ccncc2)cc1 | inactive |
| C[C@@H]1CN([C@@H](C)CO)C(=O)c2cc(NS(=O)(=O)c3cccs3)ccc2O[C@@H](C)CCCCO[C@@H]1CN(C)Cc1ccccc1 | inactive |
| C[C@H]1CN([C@@H](C)CO)C(=O)Cc2cc(NC(=O)Nc3ccc(F)cc3)ccc2O[C@H]1CN(C)Cc1ccc(Oc2ccccc2)cc1 | active |
| C[C@@H]1CN([C@H](C)CO)C(=O)Cc2cc(NS(=O)(=O)c3ccc(F)cc3)ccc2O[C@@H]1CN(C)Cc1ccc(-c2ccccc2)cc1 | active |
| C[C@@H]1CCCCO[C@@H](CN(C)C(=O)Nc2ccc(C(F)(F)F)cc2)[C@H](C)CN([C@H](C)CO)C(=O)c2cc(NS(=O)(=O)c3ccc(F)cc3)ccc2O1 | inactive |
| C[C@@H]1CN([C@@H](C)CO)C(=O)c2cccc(NS(=O)(=O)c3cn(C)cn3)c2O[C@H]1CN(C)S(=O)(=O)c1cccs1 | inactive |
| CC(C)(C)[S@](=O)N1Cc2cc(C(=O)NCC(F)(F)F)nc(-c3cccc(-c4cccc(F)c4)c3)c2[C@@H]1CCO | inactive |
| C[C@@H]1CCCCO[C@@H](CN(C)C(=O)Nc2cccc3ccccc23)[C@H](C)CN([C@@H](C)CO)C(=O)c2cc(NC(=O)c3ccncc3)ccc2O1 | inactive |
| CO[C@@H](CN(C)S(=O)(=O)c1cccc(Cl)c1)[C@@H](C)CN([C@H](C)CO)S(=O)(=O)c1ccc(Cl)cc1 | inactive |
| COc1cccc(S(=O)(=O)Nc2ccc3c(c2)[C@H]2C[C@H](CC(=O)NCCc4ccccc4)O[C@@H](CO)[C@H]2O3)c1 | inactive |
| O=C(O)c1ccc[n+]([O-])c1 | inactive |
| COc1ccc(S(=O)(=O)Nc2ccc3c(c2)C(=O)N([C@H](C)CO)C[C@H](C)[C@H](CN(C)C(=O)Nc2ccc(F)cc2)OCCCC[C@H](C)O3)cc1 | inactive |
| C[C@@H]1CN([C@H](C)CO)C(=O)c2cc(NS(=O)(=O)c3ccc(F)cc3)ccc2O[C@@H]1CN(C)S(=O)(=O)c1cn(C)cn1 | inactive |
| O=C(C1=C[C@H](c2ccc(C(F)(F)F)cc2)C[C@H](OCc2ccc(CO)cc2)O1)N1CCN(Cc2ccc3c(c2)OCO3)CC1 | inactive |
| C[C@@H]1CCCCO[C@H](CN(C)C(=O)Nc2ccc3c(c2)OCO3)[C@@H](C)CN([C@H](C)CO)C(=O)c2cc(NC(=O)CCC(F)(F)F)ccc2O1 | inactive |
| C[C@H]1CN([C@@H](C)CO)C(=O)c2cccc(NC(=O)Nc3ccc(C(F)(F)F)cc3)c2O[C@@H]1CN(C)S(=O)(=O)c1ccc(Cl)cc1 | active |
| CC(C)C[C@@H]1C(=O)O[C@H](C)C(=O)N(C)[C@@H](CC(C)C)C(=O)O[C@H](Cc2ccc(N3CCOCC3)cc2)C(=O)N(C)[C@@H](CC(C)C)C(=O)O[C@H](C)C(=O)N(C)[C@@H](CC(C)C)C(=O)O[C@H](Cc2ccc(N3CCOCC3)cc2)C(=O)N1C | active |
| COc1ccc(NC(=O)N(C)C[C@H]2OCCCC[C@H](C)Oc3ccc(NS(=O)(=O)c4cccs4)cc3C(=O)N([C@@H](C)CO)C[C@H]2C)cc1 | inactive |
| C[C@H]1CN([C@@H](C)CO)C(=O)Cc2cc(NC(=O)Nc3ccc(C(F)(F)F)cc3)ccc2O[C@@H]1CN(C)Cc1ccc(C(=O)O)cc1 | inactive |
| O=C(/C=C/c1ccc(O)c(O)c1)O[C@]1(C(=O)O)C[C@@H](O)[C@H](O)[C@H](O)C1 | inactive |
| CO[C@@H]1CN(C)C(=O)c2cc(NS(=O)(=O)CC(F)(F)F)ccc2OC[C@@H](C)N(Cc2cccnc2)C[C@@H]1C | inactive |
